Screens: PubChem BioAssay, The Scripps Research Institute Molecular Screening Center
TbREL1 inh – TbREL1 RNA ligase inhibitors, primary screen, biochemical, FRET fluorescence; inhibition, % at 9.66 µM; AID 1117264, 2014; TbREL1 RNA ligation; 0.49% of 89,000 active; RNA-editing ligase 1, mitochondrial (Trypanosoma brucei brucei), P86926;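 active means inhibition above the mean inhibition across all screened compounds plus 3 SD, cut at about 11% in these data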;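 further: 0% = plate median of test wells and 100% = NSC42067 control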
Target sequence (P86926 whole entry, looked up): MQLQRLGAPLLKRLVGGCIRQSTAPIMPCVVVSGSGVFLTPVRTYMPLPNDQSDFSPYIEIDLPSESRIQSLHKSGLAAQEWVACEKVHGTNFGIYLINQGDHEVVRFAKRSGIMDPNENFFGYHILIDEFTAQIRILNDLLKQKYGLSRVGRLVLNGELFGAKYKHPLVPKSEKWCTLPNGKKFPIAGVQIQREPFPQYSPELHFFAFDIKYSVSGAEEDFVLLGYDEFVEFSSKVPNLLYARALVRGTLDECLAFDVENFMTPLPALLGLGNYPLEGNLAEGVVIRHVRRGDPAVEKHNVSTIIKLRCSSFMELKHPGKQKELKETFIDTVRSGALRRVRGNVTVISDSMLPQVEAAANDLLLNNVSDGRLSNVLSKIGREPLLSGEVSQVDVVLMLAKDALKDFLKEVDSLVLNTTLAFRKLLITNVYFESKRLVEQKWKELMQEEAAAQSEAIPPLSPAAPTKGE
TbREL1 confirm – TbREL1 RNA ligase inhibitors, confirmation, biochemical, FRET fluorescence, triplicate | shares compounds with TbREL1 inh | TbREL1 RNA ligation | inhibition, % at 9.66 µM | 37% of 390 active | AID 1117282, 2014;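 active means mean inhibition across replicates above a set limit taken from the earlier primary screen, cut at about 11% in these data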;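 further: 0% = REL1 with substrate and DMSO and 100% = REL1 plus control inhibitor NSC42067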
Starred values were filed as active, the others as inactive. Shown is part of a subset that was picked to be rich in hits.

SMILES	TbREL1 inh	others
COc1ccc(CN2C[C@@]3(O)CC[C@@H](O)[C@@H](OC)[C@@H]3[C@@]2(C)[C@H](O)CC=C(C)C)cc1	-4
C[C@@H]1CCN(C2CC2)S(=O)(=O)c2c(cccc2N2CC[C@@H](N(C)C)C2)O1	0
Cc1cccc(CCNC(=O)Cn2nc(-c3ccccc3)ccc2=O)c1	7
C[C@H](c1ccccc1)N1C[C@H](COCc2ccccc2)Oc2cc(N3CCC[C@H]3C(N)=O)ccc2S1(=O)=O	3
O=C(C[n+]1cc(-c2ccccc2)n2c1CCC2)c1cccs1	0
CC(C)NCCOCCOc1ccc(Cl)cc1Br	2
COC(=O)C1=C(C)N(Cc2ccc(F)cc2)C(=S)NC1c1ccccc1 (centres undefined)	-8
Cc1cccc(NC(=O)NCCCN2CCN(c3ccc(F)cc3)CC2)c1	0
C=CCn1c(CCNC(=O)c2ccccc2F)nnc1SCC(=O)Nc1ccccc1F	1
CCCC[C@H]1C2CC(OC(=O)Nc3ccc(Br)cc3)C(C2)[C@H]2CCCCN21 (some centres undefined)	5
CCCCCOc1ccc(C(=O)Nc2ccc(S(=O)(=O)Nc3cc(C)on3)cc2)cc1	-2
O=C(Cc1c[nH]c2ccccc12)Nc1ccc(Nc2cccnc2)c(-c2cc(F)cc(F)c2)c1	-1
COc1ccc(-n2c(SCC(=O)N/N=C(/C)c3cccc(O)c3)nc3ccccc3c2=O)cc1	0
C/C(=N/NC(=O)CSc1nnc(-c2ccccc2)n1-c1ccc(Cl)cc1)c1cccc(O)c1	0
C(C#CCCCCCCCCC[n+]1ccccc1)#CCCCCCCCCC[n+]1ccccc1	11*	TbREL1 confirm=24*
COc1ccc(C(C)=O)cc1CC1(C)C(=O)Nc2ccc(-c3cccc(C(F)(F)F)c3)cc21 (centres undefined)	2
CO[C@H]([C@H](C)/C=C/N(C)C=O)[C@@H](C)C(O)CC[C@H](C)[C@H](O)[C@H](C)[C@H]1OC(=O)/C=C/C(C)=C/C[C@H](O)C[C@@H]2C=CC[C@@H](C[C@H](OC)[C@@]3(CO3)[C@@H](OC)C[C@@H](OC)[C@@H]1C)O2 (some centres undefined)	2
Nc1nnc(SCC(=O)c2ccc3ccccc3c2)s1	-2
O=S(=O)(Nc1nc(-c2ccco2)c(-c2ccco2)s1)c1ccc(F)cc1F	31*	TbREL1 confirm=-1
CC1CCN(C(=O)c2[nH]cnc2C(=O)Nc2cccc(Cl)c2)CC1	1
CC(=O)c1ccc(Nc2ccc(-c3ccccc3F)nn2)cc1	13*	TbREL1 confirm=3
C/C(=N\Nc1cc(N2CCOCC2)nc(C)n1)c1cccc([N+](=O)[O-])c1	12*	TbREL1 confirm=2
CCn1c(NC(=O)c2ccc(C)cc2)c2ccccc2nc1=O	-4
CC(C)c1cc(C(=O)O)c2ccccc2n1	13*	TbREL1 confirm=9
COc1ccc(-n2nnc3c(=O)n(CC(=O)N4CCCC4)cnc32)cc1	2
SMILES	TbREL1 inh	others
Cc1ccccc1NC(=O)c1ccccn1	1
Cc1ccsc1-c1nc(C(N)=O)c2[nH]c(=O)n(-c3ccc(Cl)cc3)c2n1	27*	TbREL1 confirm=0
CCOc1cc(C(=O)Nc2ccc(S(=O)(=O)Nc3cc(C)on3)cc2)cc(OCC)c1OCC	61*	TbREL1 confirm=2
Cc1ccc(S(=O)(=O)N2CCCCC2)cc1NC(=O)c1ccc(=O)[nH]c1	6
CCC[C@H]1[C@@H](OC(=O)NCc2ccc(Cl)c(Cl)c2)CC[C@@]23CCCN2C(=O)CCC[C@@H]13	13*	TbREL1 confirm=0
Nn1c(SCC(=O)N2CCOCC2)nnc1-c1cc(-c2ccc(F)cc2)n[nH]1	4
CCCCCCn1cc(CN2CC(N3CCN(Cc4ccccc4F)CC3)CS2(=O)=O)nn1 (centres undefined)	-4
C=CCN1C(=O)[C@@H](CC(=O)NCc2ccc(C)o2)[C@]2(C(=O)OC)CCCCC=C12	-2
c1nc(NCC2CCCOC2)c2cc(-c3ccc4c(c3)OCO4)ccc2n1 (centres undefined)	0
CN(C)/C=C1/C(=O)N(c2ccc([N+](=O)[O-])cc2)N=C1c1ccccc1	-1
c1ccc(-n2c(SCc3cccc4ccccc34)nnc2-c2ccccn2)cc1	4
O=C(Nc1cccc(Cl)c1)OCCN1CCCC12CCC(c1ccccc1)CC2 (centres undefined)	4
CC1(Cc2ccccc2OC(F)(F)F)C(=O)Nc2ccc(-c3ccsc3)cc21 (centres undefined)	4
C[C@H]1[C@@H](NCc2ccccc2)CC[C@@]23CCCN2C(=O)CCC[C@@H]13	-4
O=Cc1cn(-c2ccccc2)nc1-c1cc2ccccc2oc1=O	6
CC(C)(C)[C@H](NC(=O)c1cc(Cl)cc(Cl)c1)C(=O)N1CCC[C@H]1C(=O)N[C@H](C#N)CC(=O)O	1
O=C(NCCc1nc2ccccc2n1CCOc1ccc2cccnc2c1)C1CCCCC1	-3
O=C(Cc1cccs1)N/N=C/c1ccccn1	3
CCOc1ccc(NC(=O)CSc2nncc(=O)n2N)cc1	11*	TbREL1 confirm=1
COC(=O)C1=C(C)N(Cc2ccccc2)C(=NCc2ccco2)N[C@H]1c1cccc(F)c1	5
O=C(COC(=O)C1CCC1)Nc1ccc(OC(F)F)cc1	2
O=C(NC1CCCCN(Cc2ccc(Cl)cc2)C1=O)c1ccc(F)c(F)c1 (centres undefined)	6
Fc1ccc(-c2csc(N3CCOCC3)n2)cc1	-3
N#CCSc1nc2ccccc2o1	5
COc1cc2c(cc1NC(=O)CSc1nnc(-c3ccccc3F)n1-c1ccc(C)cc1)oc1ccccc12	-1
SMILES	TbREL1 inh	others
Cc1ccc(CN2CCCCC(NC(=O)c3cccc([N+](=O)[O-])c3)C2=O)cc1 (centres undefined)	-2
CCOC(=O)Cn1c2ccc(C)cc2c2nc(C)sc21	55*	TbREL1 confirm=5
O=C(c1ccc2c3c(cccc13)CC2)C1CCCN(Cc2ccncc2)C1 (centres undefined)	6
Cc1ccc(-c2nc3ncccn3c2NC(=O)c2ccc(F)cc2)cc1	0
COC(=O)c1cc(-c2ccc(F)cc2OCc2ccccc2)c(=O)n2c1CCC2	-3
COc1ccc(-c2cc(C(=O)N3CCCC3)no2)cc1	4
CCN1CCN(CC(=O)Nc2cc(C(F)(F)F)ccc2OCCOC)CC1	15*	TbREL1 confirm=5
CC(=O)Nc1sc2c(c1-c1nc3ccccc3s1)CCCN(C(C)C)C2	0
Cc1cc(NS(=O)(=O)c2ccc(NC(=S)NC(=O)c3ccccc3)cc2)no1	-1
COC(=O)c1cc(-c2cccc(C#N)c2)c(=O)n2c1CCC2	0
COCCNCCOCCOc1ccc(Cl)c(C)c1	6
COC(=O)c1cccc(Cn2ccc3ccc(-c4ccc5ccn(C(=O)c6cccc(OC)c6)c5c4)cc32)c1	1
C#CCNC(=O)C[C@H]1C(=O)N(CC=C)C2=CCCC[C@@]21C(=O)OCC	-1
S=C1Nc2ccccc2Sc2ccc(Cl)cc21	1
CSCCCNC(=O)C1CCN(S(=O)(=O)c2ccc3[nH]c(=O)oc3c2)CC1	-1
O=C(Nc1nccs1)c1ccccn1	15*	TbREL1 confirm=5
COc1ccc(CN(C)CC(O)COC(c2ccc(OC)cc2)c2ccc(OC)cc2)cc1 (centres undefined)	13*	TbREL1 confirm=8
O=C(Nc1ccon1)c1ccc(S(=O)(=O)N2CCOCC2)cc1	13*	TbREL1 confirm=5
Cc1ccc(S(=O)(=O)NCC2CN(S(=O)(=O)c3ccc(C)cc3)c3ccccc3C(=O)N2c2ccc(F)cc2)cc1 (centres undefined)	-4
